# Pf apPOL block = Pf-apPOL inhibitors, biochemical, fluorescence. inhibition, % at 10 µM. Plasmodium falciparum apicoplast DNA polymerase (apPOL). Recombinant Pf-apPOL, molecular beacon fluorescence, 1.5 h. 210,000 compounds, 0.25% hits
# mHTT-CaM PPI inh = mutant huntingtin-calmodulin interaction inhibitors – biochemical, AlphaScreen, primary screen | P42858 | AlphaScreen His-mHTT/GST-CaM binding, luminescence | inhibition, % at 15 µM | 190,000 compounds, 3.6% hits | AID 1671202, 2021;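 further: 0% = both proteins with DMSO and 100% = one protein alone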
# Active calls of the source: *; / = not tested or not shown; ! = a repeat was not active. Compounds with a hit are over-represented: about 3.6% of the library has one in this group of screens. No stated cut-off is given here; in the data, active means inhibition above about 50%; inactive means the rest.
SMILES,Pf apPOL block,mHTT-CaM PPI inh
COc1cccc(NC(=O)N2C(=O)C(=O)c3cc(Br)ccc32)c1,28.2,73.0*
COc1ccc(CNC(=O)c2cc(-c3cccnc3)nc3ccccc23)cc1,-7.1,70.0*
NNc1ncc([N+](=O)[O-])c2nc[nH]c12,/,99.8*
O=C(NC(=S)N1CCc2ccccc21)c1cncc(C#Cc2ccccc2)c1,-88.3,/
Cc1cc(C(=O)Nc2ccc3c(c2)CN(C(=O)C(C)C)CC3)c(C)o1,-5.7,-5.5
COc1ccc(-c2cc(C(=O)N3CCCCC3C)c3ccccc3n2)cc1OC (configuration not stated),-8.3,21.8
CC(=O)Nc1ccc2c(c1)CCc1ccccc1-2,-4.1,/
CC(Oc1ccccc1F)C(=O)NCCN1CCCCC1 (configuration not stated),-2.9,-1.0
CNC(=O)Cc1csc(NC(=O)c2csc(Nc3cccc(C)n3)n2)n1,10.4,46.7
COc1ccc(NC(=O)C2CC(=O)N(CCc3c[nH]c4ccc(Cl)cc34)C2)c(OC)c1 (configuration not stated),-2.8,76.8*
CC(=O)Nc1ccc(S(=O)(=O)N2CCC(c3noc(-c4ccc(C)cc4)n3)CC2)cc1,-3.5,3.8
CCOc1ccccc1C(=O)N1CCc2cc(OC)c(OC)cc2C1COc1ccccc1OC (configuration not stated),-4.3,55.0*
CN(C)CCNc1ncnc2scc(-c3ccccc3)c12,0.3,4.1
CCOc1ccc(NS(=O)(=O)c2ccc(NS(=O)(=O)c3ccccc3)cc2)cc1,-3.5,-2.6
Cc1cc(NC(=O)CSc2nnc(-c3ccco3)c(-c3ccco3)n2)no1,-5.1,69.0*
OCCCn1c(-c2ccc(Cl)s2)csc1=Nc1ccccc1,19.1,41.0
Cc1ccc(CN2CCc3nc(Nc4ccc5c(c4)OCO5)ncc3C2)cc1,-3.7,11.0
O=C(O)c1ccc(Sc2ccccn2)c([N+](=O)[O-])c1,-2.4,0.9
N#Cc1ccc(-c2ccccc2)[nH]c1=O,-7.9,4.0
O=C(NC1(C(F)(F)F)Oc2ccccc2O1)N1CCCC1,2.0,-3.0
COCCN(Cc1cccs1)C(=O)c1nnn(-c2ccccc2)c1-c1ccccn1,-3.7,-6.4
COc1ccc(CNC2CCCC2)cc1Br,-7.2,0.5
Cc1ccc(NC(=O)N2CCn3cccc3C2Cc2ccccc2)cc1F (configuration not stated),2.7,4.3
CCc1ccc(N2C(=O)C3N=NN(c4ccc(F)cc4)C3C2=O)cc1 (configuration not stated),-0.7,-16.6
CCOC(=O)Oc1c(Cl)cc2oc(=O)sc2c1Cl,2.2,77.0*
SMILES,Pf apPOL block,mHTT-CaM PPI inh
CNc1nccc(N2CCC(CC(=O)NCc3cccc(C(F)(F)F)c3)CC2)n1,1.4,53.6*
Cc1cn(S(=O)(=O)c2ccc(Cl)c(Cl)c2Cl)cn1,-4.1,-4.0
Cc1ccc(-c2nc(C)c(C(=O)N3CCC(CC(=O)NCC4CCCO4)CC3)s2)cc1 (configuration not stated),4.4,1.1
NNc1nccc(Nc2ccccc2C(=O)O)n1,-4.4,100.2*
Cc1ccc(F)cc1S(=O)(=O)NCCC1CCN(C(=O)c2ccc(F)cc2)CC1,-1.8,34.4
CCc1ccc(CNC(=O)c2ccc3[nH]c4c(c3c2)CN(C(C)=O)CC4)cc1,-12.7,40.8
COc1ccc(Cl)cc1NC(=O)Nc1ccccc1NC(=O)c1ccco1,-5.5,-4.6
Cc1ccc(C(=O)N2CCC(CCNS(=O)(=O)c3cccc(C)c3)CC2)cc1,1.1,44.4
COc1ccc(C(CC(=O)N2CCN(c3ccccc3)CC2)c2c(OC)cc(OC)c3ccc(=O)oc23)cc1 (configuration not stated),-5.3,55.8*
CC(O)CNc1ccc([N+](=O)[O-])cc1Cl (configuration not stated),-4.4,3.9
Cc1ccc(C)c(CNc2ccc3[nH]ncc3c2)c1,0.1,74.9*
O=C(NN1CCOCC1)c1ccc(Br)cc1,56.3*,-6.7
Cc1cc(C(=O)N2CCN(CCNC(=O)Cc3ccc(-c4ccccc4)cc3)CC2)no1,-9.0,10.6
O=C(CCCn1c(=O)[nH]c2ccsc2c1=O)NC1CCCc2ccccc21 (configuration not stated),-7.5,-1.0
Clc1ccc(C2CC(c3cccc(Br)c3)Nc3ncnn32)cc1 (configuration not stated),-2.5,53.0*
CC(=O)Nc1ccc(S(=O)(=O)N2CCN(c3ccc([N+](=O)[O-])cc3Cl)CC2)cc1,-0.2,19.2
CCCn1cc2c3c(cccc31)CN(C(=O)Cc1ccc(OC)cc1)CC2,-1.9,57.2*
COc1cc(/C=C2\C(=O)NN(c3ccc(F)c(Cl)c3)C2=O)ccc1O,1.0,33.0
Cn1c(C(=O)N2CCN(c3ccc(F)cc3)CC2)cc2c1CCN(Cc1ccccc1)C2,3.4,84.8*
O=C(COc1ccccc1)NCC1Cc2cc(F)ccc2O1 (configuration not stated),-2.5,-4.5
CC1=C(C#N)C(=O)N(C)C(=O)/C1=C\c1ccc(-c2ccc(Br)cc2C(=O)O)o1,-1.7,17.0
COc1cccc(CNC(=O)C2CCc3sc(C(=O)N4CCCC4)cc3C2)c1 (configuration not stated),-7.6,8.0
COc1cccc(/C=C2/C(=O)N(c3ccccc3)N=C2C)c1OC,-2.1,21.0
CCC(=O)Nc1ccc(NC(=O)c2ccc(Br)o2)cc1,-5.9,-0.8
COc1cc([N+](=O)[O-])ccc1-c1ccc(/C=C2/C(=O)N(c3cccc(Cl)c3)N=C2C)o1,-7.0,0.0
SMILES,Pf apPOL block,mHTT-CaM PPI inh
O=C(/C=C/c1ccco1)Nc1c2c(nn1-c1ccc(F)cc1)CSC2,0.6,98.0*
CCN(CC)C(C(=O)NC1CCCC1)c1cc2c(cc1[N+](=O)[O-])OCO2 (configuration not stated),3.9,3.8
CCC(=O)N1N=C(c2cccc(NS(=O)(=O)c3ccccc3)c2)CC1c1cccs1 (configuration not stated),-0.1,7.8
C=CCN(c1ccccc1)S(=O)(=O)c1ccc2[nH]cc(C(=O)NCCOC)c(=O)c2c1,-10.0,50.0*
Cc1ccc(S(=O)(=O)Nc2ccc(NC(=O)c3ccc([N+](=O)[O-])cc3Cl)cc2)cc1,-18.7,7.5
Cc1nc2c(C(=O)NCc3ccccn3)cnn2c(C)c1Cc1cccc(Cl)c1,-5.6,72.0*
COc1cc(C)c(S(=O)(=O)n2nnc3ccccc32)cc1C,3.3,-14.2
COc1ccc(C(=O)N2CCC(n3c(-c4ccoc4)nc4cccnc43)C2)cc1F (configuration not stated),4.1,63.4*
CCN(CC)c1ccc(/C=C2/N=C(c3ccccc3)NC2=O)cc1,-4.7,88.0*
Cc1ccc(CNC(=O)CN(C)S(=O)(=O)c2ccc3[nH]c4c(c3c2)CCCC4)cc1,-0.8,32.5
CCCNc1cc(N2CCC(CCC(=O)Nc3ccc4c(c3)OCO4)CC2)ncn1,3.4,60.1*

# Screens (PubChem)
